A549 viability: Nrf2 qHTS screen for inhibitors: counterscreen for cytotoxicity; A549 ARE-Fluc cells, CellTiter-Fluor viability, 18-24 h; Potency, µM (series often up to 46 µM), for inactives: top-dose activity change, negative = cytotoxicity, most hits filed as inhibitors; 390,000 tested, 0.16% active; note: potency is the fitted concentration of half-maximal effect; % is set by controls: 0 for no effect and ±100 for the full control effect
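A549 ARE-Fluc cells in 5% FBS OPTI-MEM, 5000 cells/well, rested 2 h then exposed to compounds in concentration-response for 18-24 h at 37 °C. Viability by CellTiter-Fluor fluorescence (Ex 405/Em 525) after 30 min; luciferase luminescence (BugLite, 15 min, RT) read afterwards.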
Nrf2 ARE act: qHTS of Nrf2 Activators; AREc32 ARE-luciferase reporter (MCF7-derived line), luminescence, 24 h; Potency, µM (titrated, usually from 46.1 µM), for the others: at the highest dose activation, hits mostly activators; 410,000 tested, 0.31% active; AID 624171, 2012; note: potency is the fitted concentration of half-maximal effect; % of control where 0% means no effect; nearly all actives have a fitted effect of over 65% in size
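Luminescent ARE reporter assay in AREc32_Fluc cells: overnight plating at 37 deg C, 24 hr compound incubation, Steady-Glo added, 30 min RT before reading.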
Nrf2 block: Nrf2 qHTS screen for inhibitors. AID 504444, 2011. Potency, µM (top dose mostly 46 µM), inactives show at the top dose activity change, negative = inhibition, usual class: inhibitors. 360,000 tested, 2.1% active. A549 ARE-Fluc reporter, luciferase luminescence, 18-24 h; note: potency is the fitted concentration of half-maximal effect; % is set by controls: 0 for no effect and ±100 for the full control effect; nearly all actives have a fitted effect of over 60% in size
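Quantitative HTS in A549 cells stably bearing an antioxidant response element-firefly luciferase construct. Inhibition of Nrf2-driven transcription was scored by luminescence after 18-24 h of compound exposure at 37 °C.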
ALOX12 inh: Primary qHTS assay for inhibitors of human arachidonate 12S-lipoxygenase (ALOX12): Round 2. 580,000 tested, 1.1% active. Potency, µM (highest dose often 108 µM), without a hit: at the top dose activity change, negative = inhibition, most hits filed as inhibitors. purified 12hLO, xylenol orange hydroperoxide absorbance. AID 1671190, 2021. Polyunsaturated fatty acid lipoxygenase ALOX12 (Homo sapiens), P18054; note: potency is the fitted concentration of half-maximal effect; % is set by controls: 0 for no effect and ±100 for the full control effect
Target sequence (P18054 whole entry, looked up): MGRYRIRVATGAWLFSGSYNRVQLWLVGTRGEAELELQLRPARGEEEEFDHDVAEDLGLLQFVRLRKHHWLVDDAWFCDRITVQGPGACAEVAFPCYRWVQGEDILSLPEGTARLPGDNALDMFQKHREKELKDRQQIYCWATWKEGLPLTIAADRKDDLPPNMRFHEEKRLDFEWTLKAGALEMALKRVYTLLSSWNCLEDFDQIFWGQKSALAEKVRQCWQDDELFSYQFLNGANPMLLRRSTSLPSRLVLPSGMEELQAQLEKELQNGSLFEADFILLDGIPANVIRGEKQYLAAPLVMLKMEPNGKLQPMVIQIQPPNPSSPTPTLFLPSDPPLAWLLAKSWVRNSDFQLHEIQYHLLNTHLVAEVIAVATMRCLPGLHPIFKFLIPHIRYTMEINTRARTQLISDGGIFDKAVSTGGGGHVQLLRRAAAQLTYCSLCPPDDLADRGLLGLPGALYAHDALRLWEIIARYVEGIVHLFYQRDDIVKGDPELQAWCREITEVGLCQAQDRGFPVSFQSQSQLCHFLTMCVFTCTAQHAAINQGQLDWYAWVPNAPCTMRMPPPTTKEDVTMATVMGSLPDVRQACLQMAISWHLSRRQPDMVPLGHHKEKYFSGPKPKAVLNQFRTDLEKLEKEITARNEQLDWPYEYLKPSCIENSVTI
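Purified human 12hLO (150 nM final) in 25 mM Hepes, 0.01% Triton X-100, pH 7.0 was preincubated 15 min at room temperature with compound. Then 40 uM arachidonic acid was added, 30 min. Hydroperoxide was read by Fe-XO absorbance ratio 573/405 nm.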
IDH1 R132H inh: qHTS for Inhibitors of mutant isocitrate dehydrogenase 1 (IDH1): qHTS; Isocitrate dehydrogenase [NADP] cytoplasmic (Homo sapiens), O75874; IDH1-R132H enzyme, NADPH consumption, diaphorase/resazurin fluorescence; Potency, µM (series often up to 76.6 µM), for inactives: at the highest dose activity change, negative = inhibition, actives largely listed as inhibitors; 390,000 tested, 0.093% active; AID 602179, 2012; note: potency is the fitted concentration of half-maximal effect; % is set by controls: 0 for no effect and ±100 for the full control effect; nearly all actives have a fitted effect of over 65% in size
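IDH1-R132H (0.5 ug/mL dispensed) in pH 7.5 Tris buffer was preincubated 30 min with compound, then given a substrate mix of 0.016 mM NADPH and 2 mM alpha-KG for 80 min at room temperature; remaining NADPH was read by diaphorase/resazurin fluorescence.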
LDHA inh: qHTS assay for inhibitors of human lactate dehydrogenase. 480,000 tested, 0.15% active. L-lactate dehydrogenase A chain (Homo sapiens), P00338. AID 1347041, 2019. activity change, % (values are at about 110 or 230 µM). purified LDHA, NADH/diaphorase-resazurin fluorescence; hits give low values; in the data active = activity change below about -30%; inconclusive = mostly about -25% to -30%;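 note: plate controls were DMSO wells for no effect and wells without enzyme for full effect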
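Human LDH5 (2 nM) was incubated with 0.06 mM NADH and 0.2 mM pyruvate for 5 min at room temperature in Tris pH 7.4. Remaining NADH was coupled through diaphorase/resazurin, and resorufin fluorescence was read at 0 and 20 min.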
* hit, by the source's call; u = inconclusive; x = no result shown; ! = repeats disagree; [ ] = another dose, or the depositor's remark. Rows were chosen to be rich in hits. Some 2.7% of all compounds tested hit in one or more screens of this group. Unless noted, calls come from the whole dose curve; as a rule, active = well fitted curve in the direction sought with a large enough effect; inconclusive = small, poorly fitted or top-dose-only effect, or another doubt; inactive = no such curve, though single readings can be large; an effect the other way counts as inactive or inconclusive.

SMILES	A549 viability	Nrf2 ARE act	Nrf2 block	ALOX12 inh	IDH1 R132H inh	LDHA inh
CCn1nc(C(=O)OCC(N)=O)c2ccccc2c1=O	x	x	x	-1%	x	0
COc1ccc(NC(=O)c2cc3c(-c4ccc(OC)c(OC)c4)nn(C)c3s2)cc1OC	-29%	21%	12µM*	-29%	6%	-3
O=C(Nc1nc(-c2c[nH]c3ccccc23)cs1)C1CCC1	x	x	x	50µM*	x	-16
Cc1ccc(NC(=O)C2CCN(c3ncnc4c3nc3n4CCCCC3)CC2)cc1Cl	u	0%	13µM*	-1%	-5%	-5
CC(C)(CNC(=O)C1CC2CCC1C2)CNC(=O)C1CC2CCC1C2 (stereo not drawn)	x	x	x	-30%	x	-3
COc1cc(/C=C/C(=O)c2ccc(O)cc2)cc(Br)c1O	x	x	x	u	x	14
CCc1ccc(-c2csc(NC(=O)c3cccnc3)n2)cc1	-9%	4%	15µM*	-9%	-2%	-8
O=C1ON=C(c2ccccc2)/C1=C/c1ccccc1	8%	3%	u	6.3µM*	12%	u
CCNc1cc2n(c(=O)n1)CCc1cc(OC)c(OC)cc1-2	-4%	5%	u	3%	6%	-2
CC/C=C(/C)C(=O)NCc1cccc(CN2CCOC(C)C2)c1 (stereo not drawn)	x	x	x	1%	x	8
CN(CCOc1ccccc1)CC(=O)Nc1cc([N+](=O)[O-])ccc1Cl	-9%	0%	16µM*	-7%	11%	2
O=C(C1c2ccccc2Oc2ccccc21)N1CCN(c2ccc(Cl)cc2)CC1	u	-1%	26µM*	-6%	6%	-1
Cc1ccc(S(=O)(=O)Nc2ccc3nc(C)sc3c2)c(C)c1	-12%	0%	u	u	-4%	1
NC(=O)CN1c2ccc(F)cc2-c2ccccc2S1(=O)=O	x	x	x	7%	x	-1
S=C(NN=C1CCCCCCCCCCC1)NC1CCCCC1	x	x	x	u	x	0
O=S1(=O)CC(N2CCN(CCO)CC2)CN1Cc1cn(Cc2cccc(C(F)(F)F)c2)nn1 (stereo not drawn)	x	-2%	x	25µM*	x	7
Cc1cccn2c(=O)c(C=O)c(N3CCN(c4ccc(F)cc4)CC3)nc12	-10%	6%	16µM*	-21%	1%	-2
COc1ccc(C)cc1NC(=O)c1cccc(-c2ccc(OC(C)=O)cc2)c1	-24%	4%	16µM*	-22%	3%	-9
CCOc1ccccc1CNC(=O)C1CCCN(c2nnc(C)c3c(C)n(-c4ccccc4)nc23)C1 (stereo not drawn)	u	3%	23µM*!	11%	10%	-3
CC1CCN(C(=O)c2nc3nc(-c4ccco4)cc(C(F)(F)F)n3n2)CC1	x	x	x	u	x	-4
CC(=O)c1sc(Nc2ccccn2)nc1C	14%	11µM*	u	5%	2%	-1
Cc1c(C)n(Cc2ccccc2)c2ncnc(NN)c12	-17%	0%	26µM*	38%	-6%	1
Clc1ccc(C2Nc3cccc4cccc(c34)N2)cc1	-12%	0%[9.22 µM]	7%	4.5µM*	4%	2
CCOP(=O)(OCC)C(NC(=O)Nc1ccc(Cl)c(Cl)c1)c1ccccc1 (stereo not drawn)	-3%	4%	5%	-18%	-4%	-1
O=C(c1ccc(Cl)c(S(=O)(=O)NC2CC2)c1)N1CCN(c2ccc(F)cc2)CC1	x	x	x	24%	x	5

Bioassay records (PubChem BioAssay)
